This is a sample that favours compounds with a hit; in the whole collection about 2.2% have one here.
Abeta yeast res – A-beta toxicity reversal in yeast; yeast expressing A-beta42, growth rescue, OD600, 48 h; response scale: 0% DMSO, 100% iron-clioquinol control; Potency, µM (highest dose often 46.1 µM), hits mostly activators; 0.063% of 410,000 active; AID 1347071; also: nearly all actives have a fitted effect of over 55% in size
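Yeast A-beta toxicity model in growth medium with pinned compounds, 48 h at 30 C; growth read as absorbance at 600 nm. Normalized to FeCl3/clioquinol equimolar mix (positive) and DMSO (negative).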
TDP43 rescue – inhibitors of TDP-43 toxicity in yeast. TDP-43 expressing yeast growth rescue, BacTiter-Glo, 24 h. Potency, µM (doses to about 46.1 µM), for inactives: top-dose growth rescue (activation), usual class: activators. 1.8% of 410,000 active; also: % of control where 0% means no effect; nearly all actives have a fitted effect of over 50% in size
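Luminescence from BacTiter-Glo reports growth of TDP-43-expressing yeast after 24 hr at 30 deg C with compound. Cells were raffinose-pregrown to mid-log, then seeded in galactose medium at OD600=0.02.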
Mito fusion act – mitochondrial division inhibition or fusion activation. 0.23% of 320,000 active. Potency, µM (doses to about 46.1 µM), without a hit: top-dose growth rescue (activation), hits mostly activators. S. cerevisiae fusion-defective mutant growth rescue, CellTiterGlo 48 h; also: % of control where 0% means no effect; nearly all actives have a fitted effect of over 45% in size
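Temperature-sensitive fusion-defective S. cerevisiae (e.g. fzo1-1, mgm1-5) were grown with compound in YPEG medium (3% ethanol, 3% glycerol) for 48 hours at 37C. Growth rescue was measured as viability by CellTiterGlo luminescence after 10 minutes at ambient.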
FUS suppressor – rescues growth of FUS-expressing yeast; S. cerevisiae FUS-expressing, growth rescue, OD600, 24 h; AID 1347120; 0.24% of 390,000 active; Potency, µM (highest dose often 76.6 µM), actives largely listed as activators;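 also: plate controls were DMSO vehicle for no effect and reference control for full effect; nearly all actives have a fitted effect of over 55% in size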
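Toxicity suppression screen in FUS-yeast. Cells induced with 2% galactose, starting OD 0.005, treated 24hr at 30C with compounds at multiple final concentrations; growth by OD600.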
aSyn rescue – inhibitors of alpha-synuclein toxicity in yeast; 0.14% of 370,000 active; Yeast expressing alpha-synuclein, growth rescue, BacTiter-Glo, 24 h; Potency, µM (doses to about 46.1 µM), inactives show at the highest dose growth rescue (activation), usual class: activators; also: % of control where 0% means no effect; nearly all actives have a fitted effect of over 65% in size
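Galactose-induced alpha-syn yeast (OD600=0.02, raffinose-pregrown) + pinned cpd, 24 hr, 30 deg C; growth by BacTiter-Glo luminescence. Growth restoration scores as activation.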
* hit, by the source's call; i = inactive; ? = inconclusive; / = not tested or not shown; [ ] = another dose, or the depositor's remark. Calls follow the shape of the dose curve; as a rule, active = well fitted curve in the direction sought with a large enough effect; inconclusive = small, poorly fitted or top-dose-only effect, or another doubt; inactive = no such curve, though single readings can be large; an effect the other way counts as inactive or inconclusive. Potency is read from the fitted curve at half-maximal effect.

SMILES	Abeta yeast res	TDP43 rescue	Mito fusion act	FUS suppressor	aSyn rescue
COc1ccc(OCc2nn3c(-c4ccccc4)nnc3s2)cc1	/	/	/	i	/
COc1ccccc1-c1cc(NC=O)c2ncc(-c3cccc(C(C)=O)c3)n2c1	i	18µM*	/	i	4%
C=CC[C@H](CC(=O)N(CCO)Cc1ccccc1)C(=O)N[C@H](COC(=O)[C@@H](CC=C)CC(=O)OC(C)(C)C)c1ccccc1	i	-4%	/	?	-11%
COCCn1c(C)cc(C2=NNC(=Nc3ccccc3)SC2)c1C	i	-10%	0%	10µM*	1%
Fc1ccc(-c2nc3c4ccccc4ccn3c2Cc2cccc(Cl)c2)cc1	i	14µM*	/	i	17%
Cc1ccc(Oc2c(C(F)(F)F)oc3c(CN4CCCCC4C)c(O)ccc3c2=O)cc1 (stereo not given)	i	9%	/	i	/
Cc1ccc(C(=O)c2cn(Cc3cccc(C)c3)c3nc(C)ccc3c2=O)cc1	i	20µM*	/	i	/
CCc1ccccc1NC(=O)Nc1c[nH]c(=O)[nH]c1=O	i	14%	/	i	/
CC(=O)N1CCc2cc(S(=O)(=O)CCC(=O)N(C)Cc3ccco3)ccc21	i	0%	9%	i	2%
O=C1c2ccccc2C(=O)N1CCc1ccccc1	i	11µM*	/	i	24%
Cc1ccc(-c2nnc(SCC(=O)N(CC(C)C)c3c(N)n(Cc4ccccc4)c(=O)[nH]c3=O)n2N)cc1	i	21%	-1%	/	-8%
Cc1ccc2c(CC(=O)Nc3nc(C)cs3)coc2c1	?	11µM*	-15%	i	-12%
Cc1ccc2c(/C=C/c3ccc(N(C)C)cc3)ccnc2c1	/	/	/	/	-14%
Cc1cccc(NC(=O)CSCC(=O)NNC(=O)c2ccoc2C)c1	i	5%	-6%	/	-6%
O=S(=O)(NCCc1csc(-c2cccnc2)n1)c1cccc(F)c1	?	0%	-2%	i	-12%
COC(=O)c1cn(-c2ccc(-c3noc4c3C(=O)N(CC(=O)N3CCOCC3)CC4)cc2)nn1	/	/	/	i	/
COc1ccc(-n2c(C)cc(C(=O)CSc3ccc(NC(C)=O)cc3)c2C)cc1	i	8%	16µM*	i	16%
COC(=O)c1ccc(Oc2ccc(S(=O)(=O)N3CCCCC3)cc2N)cc1	i	?	-13%	i	13µM*
O=C(c1ccoc1)N1CCN(c2cc(-c3cccnc3)nc3cc(-c4cccc(Cl)c4)nn23)CC1	i	7.9µM*	/	?	-1%
Cc1cc(OC(F)F)ccc1NC(=S)NC1CCCC1	13µM*	23%	-8%	i	4%
COc1ccc(C(C)C)cc1S(=O)(=O)NCCc1c(C)[nH]c2ccc(C)cc12	i	?	/	?	/
CC1CC(C)CN(S(=O)(=O)c2ccc(NC(=O)CN3C(=O)NC(C)(c4ccccc4)C3=O)cc2)C1 (stereo not given)	i	22%	-3%	/	1%
CCOC(=O)c1cccc(C2=CC(=O)C[C@H](c3ccc(OC)c(OC)c3)C2)c1	i	22µM*	5%	?	1%
CC(C)NC(=S)NC(=O)c1ccc(-c2ccccc2)cc1	i	18µM*	9%	i	-17%
S=C(Nc1nc2c(s1)CCCC2)NC1CC1	8.9µM*	26%	-17%	i	2%
SMILES	Abeta yeast res	TDP43 rescue	Mito fusion act	FUS suppressor	aSyn rescue
Cc1ccc(CN2CC(C(=O)N3CCN(c4ccccc4Cl)CC3)CC2=O)cc1 (stereo not given)	i	35µM*	-6%	i	0%[1.84 µM]
CCCCCCCCN1C(=O)[C@@H](CC(=O)NCCC(C)C)C[C@@]2(C(=O)OC)C1=C[C@H](COCc1ccccc1)O[C@@H]2C	/	/	/	i	/
C=CCOC(=O)C1=C[C@H](c2ccc(Br)cc2)[C@@H](CCCO)[C@H](OCC)O1	i	22µM*	7%	i	9%
COc1cc(C)ccc1S(=O)(=O)NC(=O)C1(C)CCN1C(=O)C1(c2ccc(Cl)cc2)CCC1 (stereo not given)	i	28µM*	/	i	-1%
CCc1cc(=O)oc2c3c(cc(OCC(=O)NCc4ccco4)c12)OC(C)(C)CC3	i	35µM*	14%	i	-2%
O=C(c1n[nH]c2ccccc12)N1CCN(S(=O)(=O)c2ccc(Cl)cc2)CC1	i	19%	17%	i	0%
Cc1c(-c2nnc(SCC(=O)O)n2-c2ccccc2Br)nnn1-c1ccccc1	i	3%	-4%	i	4%
O=C(Nc1cccnc1)c1ccc([N+](=O)[O-])s1	i	13µM*	-2%	i	-6%
Cc1cc(=O)[nH]c(-n2nc(C)cc2C)n1	?	?	0%	i	28µM*
O=C(/C=C/c1ccncc1)c1ccc2c(c1)OCCO2	i	-8%[9.22 µM]	-29%	i	-4%
Cc1sc2ncnc(-n3nnc4ccccc43)c2c1C	i	19%	3%	i	-3%
O=C1Nc2ccc(I)cc2/C1=C/c1cc(Br)c(O)c(Br)c1	/	/	0.46µM*	/	25%
Cc1[nH]nc(-c2ccc(O)cc2O)c1-c1ccc(Cl)cc1	i	20µM*	-23%	i	1%
O=C(c1ccccc1)c1ccc(N2CCN(C(=O)c3ccc(F)cc3F)CC2)c(F)c1	i	22µM*	/	?	6%
Cc1ccc(C)c(NC(=S)NCCc2ccc(F)cc2)c1	?	?	23%	i	2%
C=CCNC(=O)Nc1ccc2c(c1)[C@]1(CC(=O)N(CC(C)C)C1c1ccccc1)C(=O)N2C (stereo not given in full)	/	/	/	i	/
COc1ccccc1OCC(=O)NCC1CCCN(Cc2cnn(C)c2C)C1 (stereo not given)	i	-1%	-1%	/	-1%
O=C(c1cc(-c2ccncc2)nc2ccccc12)N1CCN(c2ccccc2O)CC1	i	-14%	2%	18µM*	-20%
O=S(=O)(NNC(=S)Nc1ccc(S(=O)(=O)Nc2ncccn2)cc1)c1ccc(Br)cc1	i	4µM*	0%	i	?
O=C(C[n+]1csc2ccccc21)c1ccc(O)c(O)c1	/	/	/	/	3%
Fc1ccc(Nc2ncnc3c2nc2n3CCCCC2)c(F)c1	i	11µM*	/	i	/

Source: PubChem BioAssay
